Consider eight compounds from PubChem BioAssay (NCI).

About 83,000 compounds went through this panel and 20% of them were active in at least one assay; those are over-represented in the sample as a whole.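 How to read the values: 0–100, growth inhibition (40 = 60% inhibited); 0, no net growth; -100 to 0, cell death (-40 = 40% of starting cells died; -100 = all dead).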 Values without a mark were called inactive. Activity calls are given as the source filed them. How the source made its calls: active means growth percent below 10; inactive means the rest.

Some test systems named below: NCI-H23 lung; NCI-H226 lung; NCI-H322M lung; HOP-62 NSCLC; NCI-H460 lung; HOP-92 NSCLC; NCI-H522 lung; A549/ATCC NSCLC; 786-0 renal; COLO 205 colon; DU-145 prostate; K-562 leukemia; MALME-3M melanoma; MDA-MB-231 breast; RXF 393 renal; SF-268 CNS; SF-295 CNS; SF-539 CNS; M14 melanoma.
What all share (test): NCI-60 one-dose screen, 48 h (100 = growth as untreated, 0 = no growth, -100 = all killed)
Holding throughout (details): 10 µM unless noted

As to `COc1ccc2c(c1)NC(=O)CN2c1nc(C)nc2ccccc12`, the growth was 20.4% with NCI-H23 lung; 65.8% in the test with NCI-H226 lung; 42.8% with NCI-H322M lung; 29.2% in the test with HOP-62 NSCLC; 2.28% (active) in the test on NCI-H460 lung; -5.74% (active) in the test on HOP-92 NSCLC. For the same compound, the growth in the test on NCI-H522 lung was -21.1% (active); in the test with A549/ATCC NSCLC it was 21.3%; in the test on 786-0 renal it was 19.8%; with COLO 205 colon, -35% (active); with DU-145 prostate, -0.215% (active); in the test with K-562 leukemia, 9.83% (active). The growth is 67.6% with MALME-3M melanoma; 11.6% in the test with MDA-MB-231 breast; 55.1% with RXF 393 renal; 24.4% in the test on SF-268 CNS; 14.2% in the test on SF-295 CNS; -0.932% (active) with SF-539 CNS. The growth in the test on M14 melanoma was 10.8%.

For `COc1cc(C(=O)CCCl)ccc1O`, the growth was 91.8% with NCI-H23 lung; 88.9% in the test with NCI-H226 lung; 106% in the test with NCI-H322M lung; 112% in the test on HOP-62 NSCLC; 106% in the test with NCI-H460 lung; 95.6% in the test on HOP-92 NSCLC. Also, the growth with NCI-H522 lung is -24.2% (active); in the test on A549/ATCC NSCLC, 102%; with 786-0 renal, 106%; in the test with COLO 205 colon, 109%; in the test with DU-145 prostate it was 107%; in the test on K-562 leukemia, 97.4%. Further, the growth in the test on MALME-3M melanoma was 88.7%; in the test on MDA-MB-231 breast, 94.3%; in the test on RXF 393 renal, 98.2%; with SF-268 CNS it was 96.1%; in the test with SF-295 CNS it was 100%; in the test on SF-539 CNS, 94.7%. The growth in the test with M14 melanoma is 111%.

Consider `CC(C)CCC[C@@H](C)[C@H]1CC[C@H]2[C@@H]3CC[C@H]4C/C(=N/O)CC[C@]4(C)[C@H]3CC[C@]12C`, for which the growth with NCI-H23 lung was 107%; in the test on NCI-H226 lung, 92.1%; in the test on NCI-H322M lung it was 103%; in the test on HOP-62 NSCLC it was 92.8%; in the test on NCI-H460 lung, 106%; in the test with HOP-92 NSCLC, 101%. In addition, the growth was 104% in the test on NCI-H522 lung; 73.1% in the test on A549/ATCC NSCLC; 102% with 786-0 renal; 108% in the test on COLO 205 colon; 116% in the test on DU-145 prostate; 91.2% in the test with K-562 leukemia. The growth was 104% in the test with MALME-3M melanoma; 98.8% with MDA-MB-231 breast; 102% in the test on RXF 393 renal; 110% in the test on SF-268 CNS; 101% in the test with SF-295 CNS; 109% with SF-539 CNS. For the same compound, in the test with M14 melanoma, the growth was 104%.

Take `O=C(/C=C/CN1CCCCC1)Nc1cc2c(Nc3ccc(F)c(Cl)c3F)ncnc2cc1OCCOC(F)F`: the growth was 26.3% in the test with NCI-H23 lung; 28.6% in the test on NCI-H226 lung; 5.03% (active) in the test on NCI-H322M lung; 20.6% in the test on HOP-62 NSCLC; 21.7% in the test with NCI-H460 lung; -39.2% (active) with HOP-92 NSCLC. In addition, the growth was -32% (active) in the test on NCI-H522 lung; 18.2% with A549/ATCC NSCLC; 10.7% in the test with 786-0 renal; 24.8% in the test with COLO 205 colon; 17.6% in the test on DU-145 prostate; 7.24% (active) in the test on K-562 leukemia. Besides, the growth was 25.8% with MALME-3M melanoma; -4.23% (active) with MDA-MB-231 breast; -17.1% (active) in the test on RXF 393 renal; 16.1% in the test with SF-268 CNS; 28.1% with SF-295 CNS; 16.8% with SF-539 CNS. Further, the growth in the test with M14 melanoma is 34.2%.

For the compound `COC(=O)CCCCCCN=Cc1c(O)c(O)c(C(C)C)c2cc(C)c(-c3c(C)cc4c(C(C)C)c(O)c(O)c(C=NCCCCCCC(=O)OC)c4c3O)c(O)c12`, the growth in the test with NCI-H23 lung is 19.5%; with NCI-H226 lung it was 77.3%; in the test on NCI-H322M lung it was 45.2%; in the test with HOP-62 NSCLC, 24%; in the test with NCI-H460 lung, 6.7% (active); in the test on HOP-92 NSCLC, 7.71% (active). Further, the growth with NCI-H522 lung is -6.49% (active); with A549/ATCC NSCLC it was 29.7%; with 786-0 renal it was 29%; in the test with COLO 205 colon, 15.7%; with DU-145 prostate, 30.6%; in the test on K-562 leukemia, 10.5%. In addition, the growth is 68.5% in the test with MALME-3M melanoma; 11.9% in the test on MDA-MB-231 breast; 36.2% in the test on RXF 393 renal; 32.8% in the test with SF-268 CNS; 7.26% (active) in the test with SF-295 CNS; 15.2% with SF-539 CNS. Moreover, in the test on M14 melanoma, the growth is 27%.

With `CCSc1nnc(NC(=O)COc2ccc(Cl)cc2C)s1`, the growth was 105% in the test with NCI-H23 lung; 101% in the test on NCI-H226 lung; 120% with NCI-H322M lung; 100% in the test with HOP-62 NSCLC; 112% in the test with NCI-H460 lung; 83.2% in the test on HOP-92 NSCLC. In addition, the growth with NCI-H522 lung was 94.4%; with A549/ATCC NSCLC it was 104%; in the test with 786-0 renal it was 94.7%; in the test on COLO 205 colon it was 93.9%; in the test on DU-145 prostate, 106%; in the test with K-562 leukemia, 103%. Further, the growth in the test with MALME-3M melanoma was 106%; in the test with MDA-MB-231 breast, 111%; in the test with RXF 393 renal, 89.3%; with SF-268 CNS it was 110%; in the test on SF-295 CNS, 94.2%; in the test with SF-539 CNS, 103%. For the same compound, the growth in the test with M14 melanoma was 105%.

With `CC/C=C\C[C@H](O)C/C=C1/C(=O)C(Cl)=C[C@@H]1C/C=C\CCCC(=O)OC`, the growth in the test on NCI-H23 lung was -43.8% (active); with NCI-H226 lung, -10.9% (active); with NCI-H322M lung, 31.8%; in the test on HOP-62 NSCLC, -27.1% (active); with NCI-H460 lung, -31.6% (active); in the test on HOP-92 NSCLC, -31.3% (active). The growth in the test on NCI-H522 lung was -67.1% (active); in the test on A549/ATCC NSCLC, 4.38% (active); in the test on 786-0 renal, -40.8% (active); with COLO 205 colon, -61.6% (active); with DU-145 prostate it was -67.1% (active); in the test with K-562 leukemia it was 2.41% (active). The growth with MALME-3M melanoma is -9.56% (active); in the test on MDA-MB-231 breast, -55.2% (active); with RXF 393 renal, -62.8% (active); in the test with SF-268 CNS it was -35% (active); in the test on SF-295 CNS it was -19.6% (active); with SF-539 CNS, -4.69% (active). Also, in the test with M14 melanoma, the growth is -32.4% (active).

With `O=S(=O)(NCCNc1cc(-c2cn(-c3ccccc3)nc2-c2ccccc2)ccn1)c1ccc(F)cc1`, the growth was 81.6% in the test on NCI-H23 lung; 77.7% in the test on NCI-H226 lung; 96.2% with NCI-H322M lung; 98.8% with HOP-62 NSCLC; 91.7% in the test with NCI-H460 lung; 40.7% in the test with HOP-92 NSCLC. In addition, the growth in the test with NCI-H522 lung is 82.9%; in the test on A549/ATCC NSCLC it was 77.6%; in the test with 786-0 renal it was 81.5%; with COLO 205 colon it was 98.8%; in the test on DU-145 prostate, 88.3%; with K-562 leukemia it was 54.3%. Also, the growth with MALME-3M melanoma was 101%; in the test on MDA-MB-231 breast, 80.1%; in the test with RXF 393 renal, 75.1%; in the test with SF-268 CNS it was 83.2%; in the test on SF-295 CNS, 87.6%; in the test with SF-539 CNS it was 103%. Moreover, the growth in the test on M14 melanoma is 87%.
